Potency data for seven compounds are collected here from PubChem BioAssay (NCATS).

Test [1] can be described thus: qHTS of pediatric cancer cell lines to identify multiple opportunities for drug repurposing: Primary screen for A673 cells (AID 1347092). Also: nearly all actives have a fitted effect of over 45% in size. Also: potency is read from the fitted curve at half-maximal effect. The settings on record: A673 Ewing sarcoma viability, CellTiter-Glo ATP luminescence, 48 h; series mostly up to 46 µM. An outline of the steps:
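Cells are plated, rested 5 h, dosed by pintool, incubated 48 h, then lysed with CellTiter-Glo and read by luminescence. DMSO is the neutral control; bortezomib at 2.3 uM final is the positive control.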
(In general: In qHTS, concentration-response curves come from the screen itself.)

Test [2] in a line: qHTS of pediatric cancer cell lines to identify multiple opportunities for drug repurposing: Primary screen for SK-N-MC cells (AID 1347093). Also: potency is read from the fitted curve at half-maximal effect. Particulars: SK-N-MC viability, CellTiter-Glo luminescence, 48 h; series mostly up to 46 µM. In a few lines:
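Metabolically active cells were quantified by ATP-dependent luminescence (CellTiter-Glo, 15 min at room temperature) following 48 h treatment. Cells had been plated at 500-1,000 per well and settled for 5 h beforehand.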

Test [3] can be described thus: qHTS of pediatric cancer cell lines to identify multiple opportunities for drug repurposing: Primary screen for BT-37 cells (AID 1347094). Particulars: BT-37 viability, CellTiter-Glo luminescence, 48 h; series mostly up to 57.3 µM. An outline of the steps: (§1)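 Cells seeded at 500-1,000 cells/well in growth media, rested 5 hours at 37 degrees C, 5% CO2, then dosed; MIPE compounds at 11-point (from 0.78 nM) and NPC at 8-point (from 0.59 nM) final concentrations. Viability by CellTiter-Glo luminescence after 48 hours.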

Test [4] can be described thus: qHTS of pediatric cancer cell lines to identify multiple opportunities for drug repurposing: Primary screen for NB-EBc1 cells (AID 1347095). Also: potency is read from the fitted curve at half-maximal effect. The settings on record: NB-EBc1 neuroblastoma viability, CellTiter-Glo luminescence, 48 h; series mostly up to 46 µM. An outline of the steps:
as §1

The nature of test [5]: qHTS of pediatric cancer cell lines to identify multiple opportunities for drug repurposing: Primary screen for U-2 OS cells (AID 1347096). Also: nearly all actives have a fitted effect of over 50% in size. Also: potency is read from the fitted curve at half-maximal effect. The settings on record: U-2 OS viability, CellTiter-Glo luminescence, 48 h; series mostly up to 46 µM. In a few lines: (§2)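 Cells (500-1,000/well) rested 5 h, then received compounds for 48 h; metabolically active cells were measured by CellTiter-Glo luminescence. Final concentrations spanned up to 46 µM (MIPE, 11-point) or 0.59 nM-46 µM (NPC, 8-point) in primary screens, 11-point in follow-ups.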

Test [6] is described as follows: qHTS of pediatric cancer cell lines to identify multiple opportunities for drug repurposing: Primary screen for Saos-2 cells (AID 1347097). Also: nearly all actives have a fitted effect of over 40% in size. Also: potency is read from the fitted curve at half-maximal effect. Particulars: Saos-2 viability, CellTiter-Glo ATP luminescence, 48 h; series mostly up to 46 µM. In a few lines: as §1
Test [7] is described as follows: qHTS of pediatric cancer cell lines to identify multiple opportunities for drug repurposing: Primary screen for SK-N-SH cells (AID 1347098). Also: nearly all actives have a fitted effect of over 65% in size. Also: potency is read from the fitted curve at half-maximal effect. The settings on record: SK-N-SH viability, CellTiter-Glo luminescence, 48 h; series mostly up to 57 µM. An outline of the steps:
as §2

The nature of test [8]: qHTS of pediatric cancer cell lines to identify multiple opportunities for drug repurposing: Primary screen for LAN-5 cells (AID 1347100). Also: potency is read from the fitted curve at half-maximal effect. The settings on record: LAN-5 neuroblastoma viability, CellTiter-Glo luminescence, 48 h; series mostly up to 46 µM. In a few lines: as §2
A short description of test [9]: qHTS of pediatric cancer cell lines to identify multiple opportunities for drug repurposing: Primary screen for BT-12 cells (AID 1347101). Also: nearly all actives have a fitted effect of over 25% in size. Also: potency is read from the fitted curve at half-maximal effect. Particulars: BT-12 viability, CellTiter-Glo luminescence, 48 h; series mostly up to 57.3 µM. An outline of the steps:
as §2

Test [10] is described as follows: qHTS of pediatric cancer cell lines to identify multiple opportunities for drug repurposing: Primary screen for Rh18 cells (AID 1347102). Also: nearly all actives have a fitted effect of over 65% in size. Also: potency is read from the fitted curve at half-maximal effect. Particulars: Rh18 rhabdomyosarcoma viability, CellTiter-Glo luminescence, 48 h; series mostly up to 46 µM. In a few lines: as §2
Test [11] can be described thus: qHTS of pediatric cancer cell lines to identify multiple opportunities for drug repurposing: Primary screen for OHS-50 cells (AID 1347103). Also: nearly all actives have a fitted effect of over 40% in size. Also: potency is read from the fitted curve at half-maximal effect. Particulars: OHS-50 osteosarcoma viability, CellTiter-Glo luminescence, 48 h; series mostly up to 57.3 µM. An outline of the steps:
as §2

Test [12] is described as follows: qHTS of pediatric cancer cell lines to identify multiple opportunities for drug repurposing: Primary screen for RD cells (AID 1347104). Also: nearly all actives have a fitted effect of over 55% in size. Also: potency is read from the fitted curve at half-maximal effect. Particulars: RD rhabdomyosarcoma viability, CellTiter-Glo luminescence, 48 h; series mostly up to 46 µM. In a few lines:
as §1

A short description of test [13]: qHTS of pediatric cancer cell lines to identify multiple opportunities for drug repurposing: Primary screen for MG 63 (6-TG R) cells (AID 1347105). Also: nearly all actives have a fitted effect of over 50% in size. Also: potency is read from the fitted curve at half-maximal effect. The settings on record: MG 63 (6-TG R) viability, CellTiter-Glo, 48 h; series mostly up to 46 µM. An outline of the steps: as §1
The nature of test [14]: qHTS of pediatric cancer cell lines to identify multiple opportunities for drug repurposing: Primary screen for control Hh wild type fibroblast cells (AID 1347106). Also: nearly all actives have a fitted effect of over 55% in size. Also: potency is read from the fitted curve at half-maximal effect. The settings on record: Hh wild-type fibroblast viability, CellTiter-Glo luminescence, 48 h; series mostly up to 46 µM. In a few lines: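 Cells (500-1,000/well) in growth media were settled 5 h at 37 degrees C, then given compounds for 48 h. Viability was read as CellTiter-Glo luminescence. Primary runs used MIPE at 11 points (0.78 nM-46 µM) and NPC at 8 points (0.59 nM-46 µM); follow-ups used 11 points.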

A short description of test [15]: qHTS of pediatric cancer cell lines to identify multiple opportunities for drug repurposing: Primary screen for Rh30 cells (AID 1347107). Also: nearly all actives have a fitted effect of over 75% in size. Also: potency is read from the fitted curve at half-maximal effect. The settings on record: Rh30 rhabdomyosarcoma viability, CellTiter-Glo luminescence, 48 h; series mostly up to 46 µM. An outline of the steps:
as §2

Test [16] can be described thus: qHTS of pediatric cancer cell lines to identify multiple opportunities for drug repurposing: Primary screen for Rh41 cells (AID 1347108). Also: nearly all actives have a fitted effect of over 70% in size. Also: potency is read from the fitted curve at half-maximal effect. The settings on record: Rh41 rhabdomyosarcoma viability, CellTiter-Glo luminescence, 48 h; series mostly up to 46 µM. In a few lines: as §1
Test [17] in a line: qHTS of pediatric cancer cell lines to identify multiple opportunities for drug repurposing: Primary screen for NB1643 cells (AID 1347099). Also: nearly all actives have a fitted effect of over 50% in size. Also: potency is read from the fitted curve at half-maximal effect. Particulars: NB1643 neuroblastoma viability, CellTiter-Glo luminescence, 48 h; series mostly up to 46 µM. An outline of the steps:
as §1

The nature of test [18]: qHTS of pediatric cancer cell lines to identify multiple opportunities for drug repurposing: Confirmatory screen for NB1643 cells (AID 1347109). Also: nearly all actives have a fitted effect of over 45% in size. Also: potency is read from the fitted curve at half-maximal effect. Particulars: NB1643 neuroblastoma cell viability; series mostly up to 45.9 µM. An outline of the steps: as §2
Test [19] can be described thus: qHTS of pediatric cancer cell lines to identify multiple opportunities for drug repurposing: Confirmatory screen for A673 cells (AID 1347110).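 Also: potency is read from the fitted curve at half-maximal effect; cells exposed to compound for 48 h before the viability read; nearly all actives have a fitted effect of over 65% in size.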 The settings on record: A673 Ewing sarcoma cell viability; series mostly up to 45.9 µM. An outline of the steps: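 Cells plated at 500-1,000/well were treated five hours later with multi-point dilutions up to 46 µM final. After two days, CellTiter-Glo was added and luminescence read.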

Inconclusive results are not listed. Activity calls are given as the source filed them. Calls follow the shape of the dose curve; as a rule, active = well fitted curve in the direction sought with a large enough effect; inconclusive = small, poorly fitted or top-dose-only effect, or another doubt; inactive = no such curve, though single readings can be large; an effect the other way counts as inactive or inconclusive.

As for `O=C(O)C(Cl)Cl`, the Potency result in test [1], in test [2], in test [3], in test [4], in test [5] and in test [6] was “inactive” in each case. Moreover, the Potency result in test [7], in test [8], in [9], in test [10], in [11] and in [12] was “inactive” in each case. The Potency result in test [13], in test [14], in [15] and in [16] was “inactive” each time.

Take `C=C[C@@H]1CN2CCC1C[C@@H]2[C@@H](O)c1ccnc2ccccc12` (stereo not given in full): the Potency in test [1] was 18700 nM (active); in test [2], 9350 nM (active); in [6], 26400 nM (active); in [7] it was 30400 nM (active); in [11], 30600 nM (active); in test [12] it was 29600 nM (active). For the same compound, the Potency entry in [5], in [13] and in test [14] was “inactive” throughout.

As to `CC(O)=C(C#N)C(=O)Nc1cc(Br)ccc1Br`, the Potency result in test [1], in test [3], in [5], in [9], in test [10] and in [11] was “inactive” throughout. Moreover, the Potency entry in test [12], in [13], in [14] and in test [15] was “inactive” in each case. The Potency in test [2] is 332 nM (active); in [17] it was 1320 nM (active).

Regarding `CC[C@@H]1[C@@H](C)O[C@@](O)([C@@H](C)[C@H](O)[C@H](C)[C@H]2OC(=O)C=CC=C[C@@H](C)[C@@H]([C@@H](C)[C@@H](O)[C@H](C)[C@@]3(O)C[C@H](O[C@H]4C[C@H](O)[C@H](O)[C@H](C)O4)[C@H](CC)[C@@H](C)O3)OC(=O)C=CC=C[C@@H]2C)C[C@H]1O[C@H]1C[C@H](O)[C@H](O)[C@H](C)O1`, the Potency in test [1] is 743 nM (active); in [2], 372 nM (active); in [4], 418 nM (active); in [5] it was 935 nM (active); in test [6], 372 nM (active); in test [7], 21500 nM (active). Moreover, the Potency was 833 nM (active) in test [17]; 372 nM (active) in test [8]; 863 nM (active) in test [9]; 590 nM (active) in test [10]; 306 nM (active) in test [11]; 264 nM (active) in [12]. Further, the Potency in [14] was 9350 nM (active); in test [15], 935 nM (active); in [16], 743 nM (active). Also, the Potency entry in test [18] was “inactive”.

In the case of `O=[N+]([O-])c1cc([N+](=O)[O-])c2ccccc2c1`, the Potency entry in [1], in test [3], in test [5], in test [6], in test [7] and in test [17] was “inactive” each time. Besides, the Potency entry in test [8], in test [9], in [10], in test [11], in [12] and in test [14] was “inactive” throughout. Further, the Potency result in [15] and in test [16] was “inactive” throughout. For the same compound, the Potency in test [2] was 10900 nM (active).

On to `COc1cc2cc(c1Cl)N(C)C(=O)C[C@H](OC(=O)C(C)C)[C@]1(C)O[C@H]1[C@H](C)[C@@H]1C[C@@](O)(NC(=O)O1)[C@H](OC)C=CC=C(C)C2`, for which the Potency is 1 nM (active) in test [1]; 1 nM (active) in test [2]; 1 nM (active) in test [4]; 662 nM (active) in test [6]; 1 nM (active) in test [8]; 48.5 nM (active) in test [9]. Moreover, the Potency in test [11] is 1 nM (active); in test [18], 65700 nM (active); in test [19] it was 1 nM (active). Further, the Potency entry in test [5], in test [10], in test [13], in test [14], in test [15] and in [16] was “inactive” throughout.

Turning to `O=C(Oc1ccc([N+](=O)[O-])cc1)N1CCN(Cc2cccc(Oc3ccccc3)c2)CC1`, the Potency is 18700 nM (active) in test [1], 18700 nM (active) in test [2], 18700 nM (active) in test [12] and 14800 nM (active) in test [13]. The Potency result in test [3], in test [4], in [5], in test [8], in [10] and in test [11] was “inactive” throughout. In addition, the Potency result in test [15] and in test [16] was “inactive” throughout.
